# GLP1R ag: qHTS of GLP-1 Receptor Agonists | Glucagon-like peptide 1 receptor (Homo sapiens), P43220 | HEK293 GLP-1R CRE-luciferase, luminescence, 4-6 h; cells express a hypersensitive GLP-1R form | Potency, µM (titrated, usually from 45.6 µM), for the others: top-dose activation, most hits filed as activators | 380,000 tested, 0.007% active | AID 624172, 2012; further: potency means the concentration at half of the fitted maximal effect; % of control where 0% means no effect
# Target sequence (P43220 whole entry, looked up): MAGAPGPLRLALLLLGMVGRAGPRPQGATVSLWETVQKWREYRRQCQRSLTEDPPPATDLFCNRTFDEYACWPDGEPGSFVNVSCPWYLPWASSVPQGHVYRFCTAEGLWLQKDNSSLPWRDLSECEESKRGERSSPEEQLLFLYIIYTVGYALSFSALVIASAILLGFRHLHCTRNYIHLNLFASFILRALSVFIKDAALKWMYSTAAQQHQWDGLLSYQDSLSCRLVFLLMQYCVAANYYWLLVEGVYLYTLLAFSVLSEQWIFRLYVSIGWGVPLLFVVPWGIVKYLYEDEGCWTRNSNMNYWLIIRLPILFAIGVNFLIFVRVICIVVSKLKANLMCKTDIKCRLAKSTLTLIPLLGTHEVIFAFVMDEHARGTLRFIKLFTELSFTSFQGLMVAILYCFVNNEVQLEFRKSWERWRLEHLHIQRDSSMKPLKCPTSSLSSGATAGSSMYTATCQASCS
# DRD3 antagonist: qHTS of D3 Dopamine Receptor Antagonist: qHTS | 360,000 tested, 2.5% active | D(3) dopamine receptor (Homo sapiens), P35462 | D3R cells, DiscoveRx beta-arrestin luminescence, antagonist mode; hits give low values | max response, negative = inhibition, % | AID 652054, 2013; in the data active means max response below about -50%; inconclusive means no clear call, values can overlap the other calls; further: on the % scale 0 is the no-effect control and ±100 the full control effect
#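 Cells plated overnight at 1500 cells/well, then exposed to library compounds with dopamine controls for 90 minutes at 37 degrees C. DiscoveRx reagent added for 30–60 minutes at room temperature; luminescence read, quantitative HTS format.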
# D3 ag: qHTS of D3 Dopamine Receptor Agonist: qHTS. D(3) dopamine receptor (Homo sapiens), P35462. D3R DiscoveRx beta-arrestin cells, luminescence, 90 min. max activation, %. 410,000 tested, 0.58% active; in the data active means max activation above about 30%; further: 0% is about no effect
#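 Agonist-mode cell screen: cells plated at 1500/well and incubated overnight at 37 °C, then exposed to library compounds for 90 min at 37 °C. Detection reagent was added for 30–60 min at room temperature, and luminescence was read.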
# GLP-1R inv ag: qHTS of GLP-1 Receptor Inverse Agonists (Inhibition Mode); 410,000 tested, 1.6% active; AID 624417, 2012; Potency, µM (top dose mostly 38.3 µM), for the others: at the highest dose activity change, negative = inhibition, usual class: inhibitors; Glucagon-like peptide 1 receptor (Homo sapiens), P43220; HEK293 GLP-1R CRE-luciferase, luminescence, 24 h; GLP-1R form is constitutively active; further: potency means the concentration at half of the fitted maximal effect; on the % scale 0 is the no-effect control and ±100 the full control effect; nearly all actives have a fitted effect of over 55% in size
#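 Constitutively active GLP-1R drives a cAMP-responsive luciferase in stably transfected HEK293 cells; test compounds are added after overnight (12 h) attachment and left 24 hr, and signal loss in luminescence marks inhibition.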
# GLP1R cytotox: qHTS of GLP-1 Receptor Inverse Agonists: Cytotox Screen; HEK293 cAMP-luciferase reporter cells, luminescence, 24 h; Potency, µM (top dose mostly 38.3 µM), for the others: top-dose activity change, negative = inhibition, hits mostly inhibitors; 410,000 tested, 0.13% active; AID 624418, 2012;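 further: loss of luciferase light is scored as toxicity; potency means the concentration at half of the fitted maximal effect; on the % scale 0 is the no-effect control and ±100 the full control effect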
#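 Seeding density was 200 cells/uL; after overnight-length (12 h) culture, 23 nL compounds went on for 24 h at 37 °C. Readout used a luciferase detection reagent, luminescence taken after 12 min at room temperature.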
# ClpP mod: qHTS Assay for Activators of ClpP; ATP-dependent Clp protease proteolytic subunit (Bacillus subtilis (strain 168)), P80244; purified B. subtilis ClpP, FRET peptide cleavage, 20 min; Potency, µM (doses to about 57.5 µM), for the others: top-dose activity change, negative = active; 340,000 tested, 1.9% active; AID 651965, 2013; active means well fitted falling curve with a large enough effect; inconclusive means small, poorly fitted or top-dose-only effect; inactive means no such curve, though single readings can be large or run the other way; further: potency means the concentration at half of the fitted maximal effect; the source files actives as falling curves though it sought activators and does not explain the sign; nearly all actives have a fitted effect of over 65% in size
#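 FRET quenching reversal measured ClpP activation: 10 microg/mL B. subtilis ClpP at pH 8 with the FRET-FV decapeptide, read at 430 nm after 320 nm excitation. The 20-min minus 0-min signal was scaled between DMSO/no-enzyme wells and ADEP (5.8 microM final).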
# The depositor's hits bear a star; ? = inconclusive; · = no result shown; [ ] = remark or other dose. A selection: hits, their analogues and other compounds. The true share with any hit is near 5.7%. Unless noted, the call rests on the fitted dose curve; in most records, active means well fitted curve in the direction sought with a large enough effect; inconclusive means small, poorly fitted or top-dose-only effect, or another doubt; inactive means no such curve, though single readings can be large; an effect the other way counts as inactive or inconclusive.
SMILES,GLP1R ag,DRD3 antagonist,D3 ag,GLP-1R inv ag,GLP1R cytotox,ClpP mod
CN(Cc1ccccc1N1CCCC1)C(=O)c1cc2ccccc2o1,14%,1,10,10µM*,6%,·
Cc1nn(C)c2c1c(C(F)(F)F)cc(=O)n2CC(=O)NC(C)(C)C,·,·,18,7%,-3%,3%
CC1CCCC(C)N1CC(O)COC1CCC(C(C)(C)C)CC1 (stereo unspecified),-4%,-12,1,?,?,-3%
COc1ccc(C)cc1NC(=O)NC1CC(=O)N(c2ccc3c(c2)OCCO3)C1 (stereo unspecified),-6%,0,0,?,-5%,-2%
COc1ccc(-c2ccc(CCC(=O)O)n2-c2ccc(Cl)cc2C)cc1,·,·,2,-20%,2%,-5%
CCNc1oc(-c2ccc(COc3ccc(Cl)cc3)o2)nc1C#N,·,·,2,?,-4%,-179%
Cc1c(C(=O)NCCCN2CCOCC2)sc2nc(-c3ccc(F)cc3)cn12,1%,-29,-32,-26%,5%,0%
COc1ccc(S(=O)(=O)Nc2cccc3c2O[C@@H](CN(C)Cc2ccc(C(=O)O)cc2)[C@@H](C)CN([C@H](C)CO)C3=O)cc1,-4%,3,50*,12%,5%,-4%
CCOc1ccccc1NC(=O)COc1coc(CN2CCc3ccccc3C2)cc1=O,0%,-1,-2,?,0%,?
Cc1cccc(Cn2c(COc3ccc(Cl)cc3)nc3ccccc32)c1,·,·,-20,-4%,39%,-4%
CC1CC(C)CN(CCCNC(=O)c2ccc3nc(N4CCOCC4)sc3c2)C1 (stereo unspecified),31%,-63*,-17,0%,9%,?
Cc1cc(C(=O)CN2CCCCC2)c(C)n1-c1ccc(F)cc1,-3%,-2,-5,-5%,-5%,25µM*
Cc1ccc(-c2nnc(SCC(=O)NC3CCCC3)nc2-c2ccc(C)cc2)cc1,·,·,-11,-23%,6%,0%
CN(C)c1ccc(C=Nc2ccccc2C(N)=O)cc1,-20%,-11,1,-44%,-11%,25µM*
O=C(C[C@H]1C/C=C\C[C@H](Cc2ccc(F)cc2)C(=O)O[C@@H](c2ccccc2)CNC1=O)N[C@H](CO)Cc1ccccc1,3%,20,43*,?,2%,0%
O=c1cc(-c2ccccc2)nc2c(Cl)cc(Cl)cn12,-4%,-5,3,10%,-7%,-5%
CC(=O)NC(c1cccc(F)c1)c1nc(-c2csc3ccccc23)cs1 (stereo unspecified),9%,-23,-14,?,6%,-3%
c1coc(Cn2c(-c3ccco3)nc3ccccc32)c1,?,-10,-1,-15%,-9%,28µM*
O=C(NCc1cccc(Cl)c1)c1cccc2c(-c3cccnc3)coc12,0%,23,0,?,-13%,-3%
C[C@H](CO)N1C[C@H](C)[C@@H](CN(C)C(=O)Nc2ccc(C(F)(F)F)cc2)Oc2ccc(NS(=O)(=O)c3cccs3)cc2C1=O,-5%,12,30*,?,-39%,-4%
Cc1c(CCC(=O)N2CCC(C(=O)O)CC2)c(=O)oc2cc3oc4c(c3cc12)CCCC4,-4%,96,42*,17%,2%,-13%
COC(=O)c1cn(NC(=O)/C=C/c2cc(OC)ccc2OC)c(=O)c2ccccc12,13%,9,-6,-5%,24%,28µM*
CCCCCCCCCc1ccc(OCCOCCO)cc1,·,·,11,·,·,·
CC1CCc2sc(C(=O)NC3CCN(Cc4ccccc4)CC3)cc2C1 (stereo unspecified),3%,-95*,-19,?,?,-1%
